Bioassay records (PubChem)
NPR1 antag – human Npr1 receptor antagonism. P16066. HEK293 hNpr1 GloSensor cGMP, ANP-stimulated luminescence. Potency, µM (series often up to 46.3 µM), for inactives: at the highest dose activity change, negative = inhibition, usual class: inhibitors. 1.6% of 76,000 active; calls by dose curve; further: nearly all actives have a fitted effect of over 60% in size
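Compound pre-incubated 30 min at room temperature on GloSensor-loaded HEK293 cells stably carrying hNpr1 and the pGS-40F cGMP biosensor. Stimulation uses hNppA at 0.1 nM final; luminescence is taken at baseline and 20 min post-agonist.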
NIH3T3 tox – cytotoxic compounds in NIH 3T3 cells; NIH 3T3 viability, CellTiter-Glo ATP luminescence, 48-72 h; Potency, µM (doses to about 96.7 µM), for inactives: at the top dose activity change, negative = cytotoxicity, hits mostly inhibitors; 4.3% of 94,000 active; AID 1345082; further: nearly all actives have a fitted effect of over 55% in size
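Luminescent ATP readout (CellTiter-Glo, 10 min RT) after 48 or 72 hr compound exposure of NIH 3T3 cells seeded at 400 cells/well in 1536-well format; quantitative HTS.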
FLuc inh – inhibitors of firefly (Photinus pyralis) luciferase; P08659; purified P. pyralis luciferase, luminescence, biochemical; Potency, µM (series often up to 115 µM), most hits filed as inhibitors; 2.5% of 76,000 active; further: nearly all actives have a fitted effect of over 65% in size
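Purified 10nM P. pyralis luciferase with 10uM D-luciferin and 10uM ATP in 50mM Tris acetate pH 7.5, 10mM Mg acetate, 0.01% Tween-20, 0.05% BSA. qHTS titration; luminescence read by CCD imager.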
GPT2 inh – inhibitors of human GPT2 alanine aminotransferase. Potency, µM (highest dose often 57.7 µM), for inactives: at the top dose activity change, negative = inhibition, actives largely listed as inhibitors. Recombinant GPT2, coupled pyruvate oxidase/HRP Amplex Red fluorescence. AID 1671188. 0.25% of 100,000 active; further: nearly all actives have a fitted effect of over 60% in size
Target sequence (Q8TD30 whole entry, looked up): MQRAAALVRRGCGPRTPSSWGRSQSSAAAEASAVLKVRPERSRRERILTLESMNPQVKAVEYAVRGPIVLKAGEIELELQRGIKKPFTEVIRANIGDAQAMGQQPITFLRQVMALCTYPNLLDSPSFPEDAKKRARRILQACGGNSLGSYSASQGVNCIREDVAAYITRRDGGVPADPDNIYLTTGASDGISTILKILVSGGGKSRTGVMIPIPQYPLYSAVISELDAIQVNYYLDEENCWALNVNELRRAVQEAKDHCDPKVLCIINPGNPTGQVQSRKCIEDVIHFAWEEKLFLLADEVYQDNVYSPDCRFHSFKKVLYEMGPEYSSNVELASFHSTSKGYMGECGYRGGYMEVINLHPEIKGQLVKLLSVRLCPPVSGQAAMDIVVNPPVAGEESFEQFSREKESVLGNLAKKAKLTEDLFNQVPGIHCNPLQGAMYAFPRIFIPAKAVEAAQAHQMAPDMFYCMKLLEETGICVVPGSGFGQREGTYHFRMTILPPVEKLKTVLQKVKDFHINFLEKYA
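Fluorescence read-out: pyruvate from GPT2 turnover coupled to pyruvate oxidase, HRP and Amplex Red (0.2mM ThPP, 0.2U/mL PO and HRP, 50uM Amplex final). Substrates 250uM a-KG, 2mM L-alanine; enzyme 10ng/uL; 30 min RT.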
HEK293 tox – kills HEK 293 cells; 6.6% of 94,000 active; Potency, µM (series often up to 115 µM), without a hit: at the highest dose activity change, negative = cytotoxicity, most hits filed as inhibitors; HEK 293 viability, ATP luminescence (CellTiter-Glo), 48-72 h; AID 1345083; further: nearly all actives have a fitted effect of over 60% in size
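Viability of HEK 293 cells, plated at 250 cells/well, was judged by cellular ATP after compound treatment for 48 or 72 hr. Luminescence was imaged 10 min after CellTiter-Glo addition at room temperature.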
An asterisk follows results filed as active; i = inactive; u = inconclusive; x = not tested or not shown; ! = a repeat was not active; [ ] = another dose, or the depositor's remark. Hits are enriched below; roughly 10% of the tested compounds scored in any of these assays. Unless noted, the call rests on the fitted dose curve; in most records, active means well fitted curve in the direction sought with a large enough effect; inconclusive means small, poorly fitted or top-dose-only effect, or another doubt; inactive means no such curve, though single readings can be large; an effect the other way counts as inactive or inconclusive. On the % scale 0 is the no-effect control and ±100 the full control effect; potency means the concentration at half of the fitted maximal effect.

SMILES	NPR1 antag	NIH3T3 tox	FLuc inh	GPT2 inh	HEK293 tox
COc1cc(N2C[C@H]3OC(=O)N(Cc4ccc(OC)c(OC)c4)[C@H]3C2)ncn1	-28%	-27%	i	i	u
O=C(NCc1ccccc1Cl)C1CCCN(Cc2cccc(-c3ccc(F)cc3F)c2)C1 (stereo not given)	x	u	x	-3%	45µM*
O=C(Nc1cccnc1)c1ccc2c(c1)OCCN(c1cccc(OC(F)(F)F)c1)C2	u	u	i	2%[88.5 µM]	28µM*
Clc1cccc(-c2cnc([C@@H]3COCCN3Cc3c[nH]c4ccccc34)[nH]2)c1	u	u	i	0%[88.5 µM]	u
COC[C@H]1C[C@@H](NC(=O)Nc2ccc(C(F)(F)F)cc2)[C@H](O)[C@@H]1O	4%[70.6 µM]	-4%[138 µM]	i	-5%[88.5 µM]	1%[172 µM]
CCCN(CC1CCOC1)C(=O)Nc1cc(Cl)ccc1OC (stereo not given)	-13%	u	i	i	u
COc1ccc(NC(=O)c2cc3n(n2)CC(c2ccc(Cl)cc2)OC3)cc1 (stereo not given)	u	u	u	0%	u
COc1ccc(-c2cc(-c3cccc(C(N)=O)c3)cn3cncc23)cc1	-15%[70.6 µM]	40µM*	i	-17%[88.5 µM]	u
CC(C)c1nc2c(c(-c3ccc(O)cc3)n1)CN(Cc1ccc(N(C)C)cc1)CC2	8%	-29%	i	i	79µM*
O=C(NCCc1ccccc1)NC1CCN(C(=O)N2CC3CC(C2)[C@H]2CCCC(=O)N2C3)CC1 (stereo not given in full)	-1%	-7%	i	i	10%
CC1Oc2ccc(NC(=O)c3ccccc3Cl)cc2CN(Cc2ccc(F)cc2)C1=O (stereo not given)	-16%	u	i	-18%	40µM*
Cc1cn2nc(C(=O)Nc3ccc(Cl)c(C)c3)cc2c(N2CCSCC2)n1	0%	u	i	-6%	u
O=c1c2c3c(nn2ccn1Cc1cc(F)cc(F)c1)CCCC3	-3%	u	i	2%	u
C=CCCC(=O)N1c2cccc3c2[C@@H](C[C@H]1C(N)=O)CN(c1ccccc1)C3=O	x	u	x	-2%[27.3 µM]	-14%[57.5 µM]
Cc1nnc2ccc(N3CCCN(C(=O)C4CC4)CC3)nn12	x	-19%[138 µM]	x	x	-26%[172 µM]
COc1ccccc1Nc1ccnc(N2CCCC(C(=O)NCC(F)(F)F)C2)n1 (stereo not given)	x	u	x	0%	u
COc1ccc(CCN2CCC(CN(C)Cc3nc(C(C)C)cs3)CC2)cc1	3%	u	i	i	32µM*
Cc1ccccc1OCc1nc(C2CCOC2)no1 (stereo not given)	3%	-16%	i	i	-9%
COC1CCN(C(=O)c2ccnc(-c3nnc4ccc(N(C)C)nn34)c2)CC1	6%[70.6 µM]	45µM*	i	1%[88.5 µM]	-6%[172 µM]
O=C(NCc1ccc(N2CCOCC2)cc1)c1cccc2c1CCN2C(=O)c1ccccc1	-19%	-10%	40µM*	i	-13%
CC(C)C[C@@H]1N[C@H](C(=O)NCc2ccccc2)Cc2cn(Cc3cccnc3)c3cccc1c23	-21%	u	i	-10%	25µM*
O=C(Nc1ccc(F)c(Cl)c1)C1=NO[C@@H]2CN(CCc3ccccc3)C[C@H]12	-1%[70.6 µM]	u	i	-12%[88.5 µM]	112µM*
CC(NC(=O)C1CCN(C(=O)c2ncn3c2COC(c2ccc(Cl)cc2)C3)CC1)c1ccccc1 (stereo not given)	4%	i	i	i	2%
CCN1c2cc(C(=O)NCc3ccc4c(c3)OCO4)ccc2C(=O)N2CCCCCC21 (stereo not given)	-14%	u	i	-13%	u
COc1ccc(CNC(=O)C2CCN(c3nccc(Nc4ccc(C)cc4)n3)CC2)cc1	x	28µM*	x	1%	u
SMILES	NPR1 antag	NIH3T3 tox	FLuc inh	GPT2 inh	HEK293 tox
CN1C[C@@H](NC(=O)CC(C)(C)CC(=O)O)C[C@H]1c1nc(-c2ccccc2)no1	8%[70.6 µM]	-13%[174 µM]	u	-14%[88.5 µM]	-5%[172 µM]
CN(Cc1ccc(-c2ccccc2)cc1)C(=O)c1ccc(F)cc1	-9%[70.6 µM]	u	i	-2%[88.5 µM]	71µM*
O=C(NCc1ccc2c(c1)OCO2)C1CCc2sc(C(=O)N3CCCCCC3)cc2C1 (stereo not given)	22µM*	u	i	0%	u
CCn1c(C2CCCN(C(=O)c3cc(CC(C)C)nn3C)C2)nn(C)c1=O (stereo not given)	-8%	-5%	i	-6%	-9%
O=C(NC1CCCN(Cc2ccc(-c3cncnc3)cc2)C1)c1ccccn1 (stereo not given)	x	-4%	x	-8%	u
Cc1nc2cnccn2c1C(=O)NCc1ccc(C(F)(F)F)cc1	x	u	x	x	-9%
Cc1cnc(-c2ccccc2)n1CCC1CCN(C(=O)C2(c3ccccc3)CC2)CC1	x	u	x	1%	35µM*
COCC1OC(n2cnc3c(=O)[nH]cnc32)C(O)C1O (stereo not given)	x	x	x	i	x
COc1cccc(CC(=O)N2CCC3(CC2)NC(=O)N(c2ccccc2)N3)c1	-2%	u	i	u	u
O=C(c1ccc(Cl)cc1)N1CC2(CCN(Cc3ccccn3)CC2)Cc2ccccc21	x	u	x	-2%	u
O=C(Nc1cccc(C(F)(F)F)c1)O[C@@H]1CO[C@H]2[C@@H]1OC[C@@H]2n1nnnc1SC1CCCC1	u	40µM*	i	-5%	u
COc1ccc(C(=O)N2CCCN(C)c3ccccc32)c(C)c1	-2%	u	i	i	45µM*
COCC(=O)NC[C@H]1CCN(Cc2ccncc2)C[C@H]1N(C)C	8%	1%	i	i	-2%
CC(C)c1ccc(CC(=O)N2CCCc3ncc(C(=O)N4CCCC[C@@H]4c4ccccc4)cc32)cc1	-22%	u	i	-4%	u
COc1ccc(C(C)NC(=O)C2CCN(C(=O)c3ncn4c3COC(c3ccccc3)C4)CC2)cc1 (stereo not given)	-12%	-13%	28µM*	4%	-6%
COc1ccc(C(=O)NC2CCN(c3cc(-c4cccs4)[nH]n3)CC2)cc1	0%	u	18µM*	-3%	u
